From PubChem BioAssay AID1159580 (chemical genetic matrix, 2015)
About 2,000 (36%) of roughly 5,500 compounds were called active. Roughly 18% stayed inconclusive and do not appear here. No stated cut-off is given here; in the data, active means normalized growth mostly below about 0.91 (no sharp cut-off); inconclusive means no clear call, values can overlap the other calls; inactive means mostly above about 0.92. The list shows a part of the results.

Assay: chemical genetic growth profiling, strain panel (AID 1159580);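 further: tested at 20 µM; growth read once vehicle control cultures reached saturation at 30 °C; 1 = growth at the plate median or of vehicle wells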
Settings: S. cerevisiae deletion strains, growth OD

Measured: normalized growth

COc1ccc(/C=C/C(=O)c2cc(O)ccc2O)cc1
active: locus YAL021C, strain ccr4, stronger effect = lower value 0.81 | locus YAL026C, strain drs2, stronger effect = lower value 0.224 | locus YAL030W, strain snc1, stronger effect = lower value 0.31 | locus YBL061C, strain skt5, stronger effect = lower value 0.38 | locus YBR009C, strain hhf1, stronger effect = lower value 0.15 | locus YBR023C, strain chs3, stronger effect = lower value 0.314 | locus YBR171W, strain sec66, stronger effect = lower value 0.521 | locus YBR231C, strain swc5, stronger effect = lower value 0.324 | locus YBR279W, strain paf1, stronger effect = lower value 0.242 | locus YCL011C, strain gbp2, stronger effect = lower value 0.15 | locus YCL016C, strain dcc1, stronger effect = lower value 0.227 | locus YCL061C, strain MRC1, stronger effect = lower value 0.167 | locus YCL069W, strain vba3, stronger effect = lower value 0.13 | locus YCR088W, strain abp1, stronger effect = lower value 0.263 | locus YDL005C, strain med2, stronger effect = lower value 0.424 | locus YDL040C, strain nat1, stronger effect = lower value 0.646 | locus YDR001C, strain nth1, stronger effect = lower value 0.344 | locus YDR069C, strain doa4, stronger effect = lower value 0.844 | locus YDR137W, strain rgp1, stronger effect = lower value 0.285 | locus YDR159W, strain sac3, stronger effect = lower value 0.268 | locus YDR195W, strain ref2 0.482 | locus YDR297W, strain sur2, stronger effect = lower value 0.362 | locus YDR334W, strain swr1, stronger effect = lower value 0.172 | locus YDR335W, strain msn5, stronger effect = lower value 0.238 | locus YDR392W, strain spt3, stronger effect = lower value 0.0876 | locus YEL003W, strain gim4, stronger effect = lower value 0.133 | locus YEL037C, strain rad23, stronger effect = lower value 0.617 | locus YEL061C, strain CIN8 (second series), stronger effect = lower value 0.0921 | locus YER015W, strain faa2, stronger effect = lower value 0.429 | locus YER016W, strain bim1, stronger effect = lower value 0.426 | locus YER111C, strain swi4, stronger effect = lower value 0.0945 | locus YER155C, strain BEM2 (second series), stronger effect = lower value 0.106 | locus YFR010W, strain ubp6, stronger effect = lower value 0.685 | locus YGL167C, strain pmr1, stronger effect = lower value 0.894 | locus YGL173C, strain kem1, stronger effect = lower value 0.516 | locus YGL227W, strain vid30, stronger effect = lower value 0.103 | locus YGL240W, strain doc1, stronger effect = lower value 0.48 | locus YGL253W, strain hxk2, stronger effect = lower value 0.172 | locus YHR013C, strain ard1, stronger effect = lower value 0.421 | locus YHR027C, strain rpn1, stronger effect = lower value 0.661 | locus YHR030C, strain SLT2, stronger effect = lower value 0.432 | locus YHR079C, strain IRE1, stronger effect = lower value 0.456 | locus YHR142W, strain chs7, stronger effect = lower value 0.101 | locus YJL092W, strain hpr5, stronger effect = lower value 0.272 | locus YJL095W, strain BCK1 (second series), stronger effect = lower value 0.0826 | locus YJL095W, strain BCK1, stronger effect = lower value 0.427 | locus YJL115W, strain asf1, stronger effect = lower value 0.416 | locus YJL129C, strain trk1, stronger effect = lower value 0.373 | locus YJL154C, strain vps35, stronger effect = lower value 0.613 | locus YJL164C, strain tpk1, stronger effect = lower value 0.152 | locus YJL166W, strain qcr8, stronger effect = lower value 0.141 | locus YJL187C, strain SWE1, stronger effect = lower value 0.269 | locus YJR066W, strain TOR1, stronger effect = lower value 0.465 | locus YKL160W, strain elf1, stronger effect = lower value 0.136 | locus YKR026C, strain gcn3, stronger effect = lower value 0.449 | locus YKR091W, strain srl3, stronger effect = lower value 0.593 | locus YLL001W, strain dnm1, stronger effect = lower value 0.338 | locus YLL026W, stronger effect = lower value 0.226 | locus YLL041C, strain sdh2, stronger effect = lower value 0.379 | locus YLR027C, strain aat2, stronger effect = lower value 0.267 | locus YLR113W, strain HOG1, stronger effect = lower value 0.396 | locus YLR221C, strain rsa3, stronger effect = lower value 0.113 | locus YLR258W, strain gsy2, stronger effect = lower value 0.333 | locus YLR262C, strain YPT6 (second series), stronger effect = lower value 0.289 | locus YLR320W, strain mms22, stronger effect = lower value 0.123 | locus YLR342W, strain FKS1, stronger effect = lower value 0.248 | locus YLR357W, strain rsc2, stronger effect = lower value 0.717 | locus YLR370C, strain arc18, stronger effect = lower value 0.72 | locus YLR384C, strain iki3, stronger effect = lower value 0.605 | locus YML120C, strain ndi1, stronger effect = lower value 0.221 | locus YMR058W, strain fet3, stronger effect = lower value 0.152 | locus YMR125W, strain sto1, stronger effect = lower value 0.156 | locus YMR129W, stronger effect = lower value 0.546 | locus YMR205C, strain PFK2, stronger effect = lower value 0.178 | locus YMR231W, strain pep5, stronger effect = lower value 0.522 | locus YNL071W, strain lat1, stronger effect = lower value 0.0772 | locus YNL183C, strain NPR1, stronger effect = lower value 0.475 | locus YNL209W, strain ssb2, stronger effect = lower value 0.606 | locus YNL248C, strain rpa49, stronger effect = lower value 0.319 | locus YNL322C, strain KRE1 (second series), stronger effect = lower value 0.462 | locus YNR049C, strain mso1, stronger effect = lower value 0.594 | locus YOR001W, strain rrp6, stronger effect = lower value 0.349 | locus YOR070C, strain gyp1, stronger effect = lower value 0.309 | locus YOR080W, strain dia2, stronger effect = lower value 0.71 | locus YOR083W, strain WHI5, stronger effect = lower value 0.38 | locus YOR106W, strain vam3, stronger effect = lower value 0.391 | locus YOR231W, strain MKK1, stronger effect = lower value 0.464 | locus YOR265W, strain rbl2, stronger effect = lower value 0.425 | locus YOR270C, strain vph1, stronger effect = lower value 0.191 | locus YOR290C, strain snf2, stronger effect = lower value 0.145 | locus YPL051W, strain arl3, stronger effect = lower value 0.29 | locus YPL078C, strain atp4, stronger effect = lower value 0.166 | locus YPL106C, strain sse1, stronger effect = lower value 0.483 | locus YPL240C, strain hsp82, stronger effect = lower value 0.275 | locus YPL256C, strain CLN2, stronger effect = lower value 0.551
